# Measured values reported in the supplement of paper PMC3334620.
# Whole data set: some 33,000 sequences, median “E-score (-0.5 to 0.5)” near -0.035, cut for the highest 2% near 0.34. Many of the other results were omitted from the sample, so the highest values are more common in it than they were.
# Target: T1, Mot3 (UniProt P54785)
# T1 sequence: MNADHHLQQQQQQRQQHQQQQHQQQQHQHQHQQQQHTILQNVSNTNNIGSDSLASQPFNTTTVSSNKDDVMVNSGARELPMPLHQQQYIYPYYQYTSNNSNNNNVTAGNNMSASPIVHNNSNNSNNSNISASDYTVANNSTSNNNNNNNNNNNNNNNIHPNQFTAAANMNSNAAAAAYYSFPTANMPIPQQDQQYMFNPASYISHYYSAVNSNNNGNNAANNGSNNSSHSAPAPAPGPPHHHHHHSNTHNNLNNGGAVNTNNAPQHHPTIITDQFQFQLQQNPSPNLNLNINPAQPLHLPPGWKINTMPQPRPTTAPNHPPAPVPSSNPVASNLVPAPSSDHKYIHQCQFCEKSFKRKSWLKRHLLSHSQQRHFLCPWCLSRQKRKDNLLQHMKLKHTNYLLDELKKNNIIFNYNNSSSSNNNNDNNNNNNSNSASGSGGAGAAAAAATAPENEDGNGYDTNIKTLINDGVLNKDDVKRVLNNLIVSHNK
# Experiment: PBM E-score (8-mer binding enrichment) (E-score (-0.5 to 0.5)); higher = stronger / more preferred TF binding
# Conditions: protein concentration: 200 nM; construct: GST-full length
# Experimental: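 Universal 'all 10-mer' protein binding microarrays (Agilent AMADID 015681) probed with GST-tagged S. cerevisiae TFs (full-length or DBD) made by in vitro transcription/translation (PURExpress), about 100-200 nM. Bound TF was detected with fluorescent anti-GST. Each ungapped 8-mer (which stands for itself and its reverse complement) is scored by the PBM enrichment score (E-score), a modified Wilcoxon-Mann-Whitney statistic from -0.5 to +0.5, computed with the Universal PBM Analysis Suite. Scale: above 0.35 generally sequence-specific binding.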
row,Sequence,PBM E-score
1,ATGAACTG,0.0964
2,CGTACACG,0.226
3,ACGTCGCC,-0.00307
4,GTGTAAGA,0.312
5,GTCCTCCA,-0.175
6,ATTACGGG,-0.00149
7,CCTAGGCG,-0.157
8,ATTACAAC,0.286
9,AACATTGT,0.257
10,ACAGGAAA,0.453
11,GAGCCTGC,0.389
12,AAGTAGGA,0.2
13,CGTATGTA,0.309
14,CCAACCAC,0.083
15,AGGCAAGG,0.483
16,AGTAAAAA,0.16
17,CGCATGTA,0.356
18,CGCACGGA,-0.207
19,ATAGCGCA,-0.0413
20,ATGGAAAG,0.0416
21,CTAGGAAG,-0.108
22,AGCATCCT,-0.268
23,CGTGCCGC,-0.111
24,CGGCCACA,-0.234
25,ACTGTTGG,-0.221

row,Sequence,PBM E-score
1,AAGATGTA,0.194
2,CGACATAA,0.0835
3,ACTTTTCC,0.0601
4,ACACTTAC,0.188
5,ACACGTTA,0.345
6,ACGCTCAG,-0.226
7,CCGGCGAC,-0.266
8,ATAGTGCA,0.134
9,AGCACGCG,0.17
10,TACGCAAA,0.206
11,TGCTTCAA,0.0489
12,CACGGATG,0.0568
13,ATACATGG,0.374
14,CCACATGA,0.0141
15,AAACGTGC,0.118
16,CGGATCAC,-0.00917
17,CGAGGAAC,0.285
18,AGAAGGAG,-0.107
19,GGATGAAC,-0.105
20,CCGTGTAG,0.367
21,GCATGTAC,0.321
22,TTCAGGAA,0.337
23,AGGGTACC,0.0598
24,CGGGGATC,-0.303
25,ATAGGTAA,0.356

row,Sequence,PBM E-score
1,ACTATTAC,0.25
2,GTATACAC,0.323
3,CACTCTAG,-0.145
4,AGAGCCTC,-0.422
5,CGTGCCTC,0.469
6,GTTTCCGA,0.122
7,CGGAACAC,0.0144
8,CCGGTACG,-0.199
9,GGGCACGA,0.163
10,CTAGGCGA,-0.178
11,AAATTGGA,-0.0378
12,GACTGCTA,-0.251
13,AAGTTTAA,0.068
14,TCTTAACA,0.346
15,CCCAAGGA,-0.0628
16,CGTTATAA,0.15
17,ACCGTGTC,0.216
18,GGTGCCAA,-0.14
19,CCAGGAAG,-0.078
20,TGGCACAA,-0.0932
21,GTACCTTA,0.355
22,GCCATGGA,-0.144
23,AAAGGCAT,0.39
24,TAGTGGAA,-0.00095
25,GGTAATAA,0.163

row,Sequence,PBM E-score
1,AGTCCCAT,-0.115
2,ACGGCAGG,-0.17
3,ACGCAACT,0.0644
4,AATGTCTG,-0.0738
5,ATAACAGG,0.229
6,TGGAACAA,0.136
7,AGGTACGC,0.444
8,AGCAGTAG,-0.226
9,ATATGTAG,0.202
10,CTACACTC,0.0954
11,ATGTTTAC,0.374
12,AGTCCTCC,-0.221
13,CTCAGGGA,-0.251
14,CCTATTAC,0.344
15,GCCTTGCC,0.416
16,AATCCATC,-0.21
17,AGGCAATA,0.472
18,GACCAATC,-0.039
19,AGCCAAAT,-0.0958
20,TGGGCACA,0.356
21,GGAAGGCC,-0.214
22,CGGGCACG,0.263
23,TACACGTA,0.362
24,ATGGAAAT,0.0932
25,GGGCATAC,-0.186

row,Sequence,PBM E-score
1,GTGAGGCA,0.353
2,GAAGCTTC,-0.191
3,CACAGGAG,0.0555
4,AGGAACCC,0.444
5,CTGCCTCA,-0.15
6,CTAGGCAC,0.485
7,GCTACCAC,-0.216
8,CGGAACCC,-0.0527
9,GCATGTCA,0.26
10,GCTATGTA,0.341
11,CAGGCATC,0.402
12,ATGTAGAG,0.252
13,ATTACGCG,0.377
14,ATCAGATC,-0.196
15,GGCACCTA,0.357
16,GCCAGGCC,-0.25
17,ATGCAATG,-0.0896
18,ACCTAGGT,0.124
19,GAGGAAAA,0.0527
20,ACACGATG,0.199
21,AGAGTTTC,-0.198
22,GCATTCTA,0.0333
23,AATACACG,0.394
24,CATTTACA,0.363
25,ATTTTTAA,0.156

row,Sequence,PBM E-score
1,AGCTACAG,-0.0877
2,ATTCACTA,0.124
3,AACAGAAT,0.0192
4,ACGATCCA,-0.0439
5,CCAAGGCA,0.458
6,GGGAACCC,-0.279
7,GAACATGC,0.202
8,CCACACCC,-0.133
9,ATGAACCG,0.0149
10,ATTTACAC,0.412
11,ATGTGTAG,0.303
12,GATGTAAC,0.175
13,CTTTTACA,0.345
14,ATACATAA,0.308
15,CCTTCAAG,0.351
16,AGCTGATC,-0.17
17,AACCAGGT,-0.172
18,TAGGCACA,0.491
19,AGTTCGAC,0.0301
20,CTACCTTA,0.0561
21,ACCATCAA,-0.0603
22,TGCCTCCA,0.404
23,CATGTCGC,0.175
24,CCAGGGTA,-0.153
25,GACATGCA,0.203

row,Sequence,PBM E-score
1,GACACTAA,-0.106
2,TACACCGA,0.0164
3,AAGGTATG,0.0554
4,GTGATCGA,0.11
5,AGTGTGCG,-0.149
6,ATAACATC,0.21
7,AGAAAGAG,-0.195
8,AAAACATG,0.351
9,GTTAGGCA,0.454
10,ATACTTAA,0.173
11,CGGGCAAC,-0.129
12,CGATAGCA,-0.159
13,ATTACACC,0.299
14,ACCTGACA,0.105
15,AATGTGTA,0.289
16,ATTAGGCC,-0.111
17,CACGTTCG,0.00382
18,ATACATGA,0.363
19,ATATGTAA,0.346
20,CTACATCA,0.112
21,GTTGCCTA,0.488
22,AAGGGGAA,-0.0624
23,ATGCAGGA,0.0312
24,CACACTCC,-0.178
25,GTGCCCAA,0.392

row,Sequence,PBM E-score
1,GAGGCATC,0.145
2,CTACACAA,0.29
3,GGCATGGA,-0.0411
4,GAGCGCAC,-0.307
5,CGACTAGA,-0.0287
6,TGTAAAAA,0.379
7,ATCGTGTC,0.247
8,AGGCAATG,0.476
9,AGGAAAAC,0.416
10,CCGAACAC,-0.0162
11,GAGGGTGA,-0.208
12,TACCCAAA,0.11
13,CTTACGCA,0.301
14,ACCATGTC,0.223
15,ACTCGAAT,0.00379
16,TCAGGCGA,-0.0408
17,CCAATCCC,-0.127
18,ATTCCAGC,-0.168
19,GAAAGGTA,0.228
20,CTTTTCGA,-0.07
21,CGGAAACA,0.0963
22,AGTACCTA,0.342
23,CAAGGCGC,0.191
24,AGCTCAGC,-0.206
25,CAACCAGA,0.0325

row,Sequence,PBM E-score
1,CTAGCAGC,-0.257
2,CCGCAAGG,-0.128
3,CAACATAA,0.289
4,TCATGTCA,0.283
5,AAACACGA,0.292
6,CATGTAAG,0.398
7,ACAGGCAA,0.489
8,ACTGGCTG,-0.261
9,GTGAGGAA,-0.106
10,GACAGGGA,-0.089
11,CTCGTCGA,-0.0922
12,AAACCTCG,-0.21
13,CTTAACAC,0.333
14,CTATTACA,0.378
15,AAAGGCTG,0.0993
16,TCGGAACA,0.056
17,CGGCAACC,-0.0847
18,AGTTAGAG,-0.21
19,AACTAAGA,0.0799
20,AGCGTGCA,0.092
